Experimental data: the supplement of paper PMC4466140

Molecular target: AgAbp1
Assay: SPOT peptide array binding signal intensity (averaged, normalized) (arbitrary units (background-subtracted, floor 0; scale differs between SH3 domains)); higher = stronger binding of the SH3 domain to the peptide
Outline: (§1)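 Spot intensities were captured after detection with anti-GST antibody, an HRP-linked anti-mouse secondary and luminol, and quantified with Genespotter. The probes were GST-fused SH3 domains from four yeast species, produced in E. coli BL21(DE3), purified on glutathione Sepharose and incubated at 10 μg/ml overnight at 4°C on cellulose-bound synthetic 15-mer peptides with cysteines replaced by serines. Binding signal is the normalized, background-subtracted spot intensity averaged over replicates, and its arbitrary units differ between domains.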

| Binder | SPOT peptide array binding signal intensity |
| --- | --- |
| VAPPPLPNRQLPNLD | 1.5 |

Molecular target: AgBbc1
Assay: as above
Outline: as §1

| Binder | SPOT peptide array binding signal intensity |
| --- | --- |
| VAPPPLPNRQLPNLD | 45.5 |

Molecular target: AgBem1-D1
Assay: as above
Outline: as §1

| Binder | SPOT peptide array binding signal intensity |
| --- | --- |
| VAPPPLPNRQLPNLD | 16 |

Molecular target: AgBzz1-D1
Assay: as above
Outline: as §1

| Binder | SPOT peptide array binding signal intensity |
| --- | --- |
| VAPPPLPNRQLPNLD | 3 |

Molecular target: AgBzz1-D2
Assay: as above
Outline: as §1

| Binder | SPOT peptide array binding signal intensity |
| --- | --- |
| VAPPPLPNRQLPNLD | ≤ 0 |

Molecular target: AgCyk3
Assay: as above
Outline: as §1

| Binder | SPOT peptide array binding signal intensity |
| --- | --- |
| VAPPPLPNRQLPNLD | ≤ 0 |

Molecular target: AgFus1
Assay: as above
Outline: as §1

| Binder | SPOT peptide array binding signal intensity |
| --- | --- |
| VAPPPLPNRQLPNLD | ≤ 0 |

Molecular target: AgHof1
Assay: as above
Outline: as §1

| Binder | SPOT peptide array binding signal intensity |
| --- | --- |
| VAPPPLPNRQLPNLD | 247 |

Molecular target: AgHse1
Assay: as above
Outline: as §1

| Binder | SPOT peptide array binding signal intensity |
| --- | --- |
| VAPPPLPNRQLPNLD | 51 |

Molecular target: AgLsb1
Assay: as above
Outline: as §1

| Binder | SPOT peptide array binding signal intensity |
| --- | --- |
| VAPPPLPNRQLPNLD | 693 |

Molecular target: AgLsb4
Assay: as above
Outline: as §1

| Binder | SPOT peptide array binding signal intensity |
| --- | --- |
| VAPPPLPNRQLPNLD | 5100 |

Molecular target: AgMyo5
Assay: as above
Outline: as §1

| Binder | SPOT peptide array binding signal intensity |
| --- | --- |
| VAPPPLPNRQLPNLD | 364 |

Molecular target: AgNbp2
Assay: as above
Outline: as §1

| Binder | SPOT peptide array binding signal intensity |
| --- | --- |
| VAPPPLPNRQLPNLD | ≤ 0 |

Molecular target: AgRvs167
Assay: as above
Outline: as §1

| Binder | SPOT peptide array binding signal intensity |
| --- | --- |
| VAPPPLPNRQLPNLD | 952 |

Molecular target: AgSho1
Assay: as above
Outline: as §1

| Binder | SPOT peptide array binding signal intensity |
| --- | --- |
| VAPPPLPNRQLPNLD | ≤ 0 |

Molecular target: AgSla1-D1-D2
Assay: as above
Outline: as §1

| Binder | SPOT peptide array binding signal intensity |
| --- | --- |
| VAPPPLPNRQLPNLD | 1.5 |

Molecular target: AgSla1-D3
Assay: as above
Outline: as §1

| Binder | SPOT peptide array binding signal intensity |
| --- | --- |
| VAPPPLPNRQLPNLD | ≤ 0 |

Molecular target: CaAbp1-D1
Assay: as above
Outline: as §1

| Binder | SPOT peptide array binding signal intensity |
| --- | --- |
| VAPPPLPNRQLPNLD | ≤ 0 |

Molecular target: CaAbp1-D2
Assay: as above
Outline: as §1

| Binder | SPOT peptide array binding signal intensity |
| --- | --- |
| VAPPPLPNRQLPNLD | 5 |

Molecular target: CaBbc1
Assay: as above
Outline: as §1

| Binder | SPOT peptide array binding signal intensity |
| --- | --- |
| VAPPPLPNRQLPNLD | 252 |

Molecular target: CaBem1-D1
Assay: as above
Outline: as §1

| Binder | SPOT peptide array binding signal intensity |
| --- | --- |
| VAPPPLPNRQLPNLD | ≤ 0 |

Molecular target: CaBzz1-D1
Assay: as above
Outline: as §1

| Binder | SPOT peptide array binding signal intensity |
| --- | --- |
| VAPPPLPNRQLPNLD | 14 |

Molecular target: CaBzz1-D2
Assay: as above
Outline: as §1

| Binder | SPOT peptide array binding signal intensity |
| --- | --- |
| VAPPPLPNRQLPNLD | 4 |

Molecular target: CaCyk3
Assay: as above
Outline: as §1

| Binder | SPOT peptide array binding signal intensity |
| --- | --- |
| VAPPPLPNRQLPNLD | 1 |

Molecular target: CaFus1
Assay: as above
Outline: as §1

| Binder | SPOT peptide array binding signal intensity |
| --- | --- |
| VAPPPLPNRQLPNLD | ≤ 0 |

Molecular target: CaHof1
Assay: as above
Outline: as §1

| Binder | SPOT peptide array binding signal intensity |
| --- | --- |
| VAPPPLPNRQLPNLD | 2 |

Molecular target: CaHse1
Assay: as above
Outline: as §1

| Binder | SPOT peptide array binding signal intensity |
| --- | --- |
| VAPPPLPNRQLPNLD | 569 |

Molecular target: CaLsb1
Assay: as above
Outline: as §1

| Binder | SPOT peptide array binding signal intensity |
| --- | --- |
| VAPPPLPNRQLPNLD | 3.25 |

Molecular target: CaLsb4
Assay: as above
Outline: as §1

| Binder | SPOT peptide array binding signal intensity |
| --- | --- |
| VAPPPLPNRQLPNLD | 4840 |

Molecular target: CaMyo5
Assay: as above
Outline: as §1

| Binder | SPOT peptide array binding signal intensity |
| --- | --- |
| VAPPPLPNRQLPNLD | 2.5 |

Molecular target: CaNbp2
Assay: as above
Outline: as §1

| Binder | SPOT peptide array binding signal intensity |
| --- | --- |
| VAPPPLPNRQLPNLD | 28.5 |

Molecular target: CaRvs167
Assay: as above
Outline: as §1

| Binder | SPOT peptide array binding signal intensity |
| --- | --- |
| VAPPPLPNRQLPNLD | 3100 |

Molecular target: CaRvs167-3
Assay: as above
Outline: as §1

| Binder | SPOT peptide array binding signal intensity |
| --- | --- |
| VAPPPLPNRQLPNLD | ≤ 0 |

Molecular target: CaSho1
Assay: as above
Outline: as §1

| Binder | SPOT peptide array binding signal intensity |
| --- | --- |
| VAPPPLPNRQLPNLD | ≤ 0 |

Molecular target: CaSla1-D1-D2
Assay: as above
Outline: as §1

| Binder | SPOT peptide array binding signal intensity |
| --- | --- |
| VAPPPLPNRQLPNLD | ≤ 0 |

Molecular target: CaSla1-D3
Assay: as above
Outline: as §1

| Binder | SPOT peptide array binding signal intensity |
| --- | --- |
| VAPPPLPNRQLPNLD | ≤ 0 |

Molecular target: ScAbp1
Assay: as above
Outline: as §1

| Binder | SPOT peptide array binding signal intensity |
| --- | --- |
| VAPPPLPNRQLPNLD | 2 |

Molecular target: ScBbc1
Assay: as above
Outline: as §1

| Binder | SPOT peptide array binding signal intensity |
| --- | --- |
| VAPPPLPNRQLPNLD | ≤ 0 |

Molecular target: ScBem1-D1
Assay: as above
Outline: as §1

| Binder | SPOT peptide array binding signal intensity |
| --- | --- |
| VAPPPLPNRQLPNLD | ≤ 0 |

Molecular target: ScBzz1-D1
Assay: as above
Outline: as §1

| Binder | SPOT peptide array binding signal intensity |
| --- | --- |
| VAPPPLPNRQLPNLD | 3.5 |

Molecular target: ScBzz1-D2
Assay: as above
Outline: as §1

| Binder | SPOT peptide array binding signal intensity |
| --- | --- |
| VAPPPLPNRQLPNLD | ≤ 0 |

Molecular target: ScCyk3
Assay: as above
Outline: as §1

| Binder | SPOT peptide array binding signal intensity |
| --- | --- |
| VAPPPLPNRQLPNLD | ≤ 0 |

Molecular target: ScFus1
Assay: as above
Outline: as §1

| Binder | SPOT peptide array binding signal intensity |
| --- | --- |
| VAPPPLPNRQLPNLD | ≤ 0 |

Molecular target: ScHof1
Assay: as above
Outline: as §1

| Binder | SPOT peptide array binding signal intensity |
| --- | --- |
| VAPPPLPNRQLPNLD | 39.2 |

Molecular target: ScHse1
Assay: as above
Outline: as §1

| Binder | SPOT peptide array binding signal intensity |
| --- | --- |
| VAPPPLPNRQLPNLD | 10.5 |

Molecular target: ScLsb1
Assay: as above
Outline: as §1

| Binder | SPOT peptide array binding signal intensity |
| --- | --- |
| VAPPPLPNRQLPNLD | 1610 |

Molecular target: ScLsb2
Assay: as above
Outline: as §1

| Binder | SPOT peptide array binding signal intensity |
| --- | --- |
| VAPPPLPNRQLPNLD | 203 |

Molecular target: ScLsb3
Assay: as above
Outline: as §1

| Binder | SPOT peptide array binding signal intensity |
| --- | --- |
| VAPPPLPNRQLPNLD | 8010 |

Molecular target: ScLsb4
Assay: as above
Outline: as §1

| Binder | SPOT peptide array binding signal intensity |
| --- | --- |
| VAPPPLPNRQLPNLD | 4010 |

Molecular target: ScMyo3
Assay: as above
Outline: as §1

| Binder | SPOT peptide array binding signal intensity |
| --- | --- |
| VAPPPLPNRQLPNLD | 321 |

Molecular target: ScMyo5
Assay: as above
Outline: as §1

| Binder | SPOT peptide array binding signal intensity |
| --- | --- |
| VAPPPLPNRQLPNLD | 208 |

Molecular target: ScNbp2
Assay: as above
Outline: as §1

| Binder | SPOT peptide array binding signal intensity |
| --- | --- |
| VAPPPLPNRQLPNLD | ≤ 0 |

Molecular target: ScPex13
Assay: as above
Outline: as §1

| Binder | SPOT peptide array binding signal intensity |
| --- | --- |
| VAPPPLPNRQLPNLD | 1660 |

Molecular target: ScRvs167
Assay: as above
Outline: as §1

| Binder | SPOT peptide array binding signal intensity |
| --- | --- |
| VAPPPLPNRQLPNLD | 2740 |

Molecular target: ScSho1
Assay: as above
Outline: as §1

| Binder | SPOT peptide array binding signal intensity |
| --- | --- |
| VAPPPLPNRQLPNLD | ≤ 0 |

Molecular target: ScSla1-D1-D2
Assay: as above
Outline: as §1

| Binder | SPOT peptide array binding signal intensity |
| --- | --- |
| VAPPPLPNRQLPNLD | ≤ 0 |

Molecular target: ScSla1-D3
Assay: as above
Outline: as §1

| Binder | SPOT peptide array binding signal intensity |
| --- | --- |
| VAPPPLPNRQLPNLD | ≤ 0 |

Molecular target: SpAbp1-D1
Assay: as above
Outline: as §1

| Binder | SPOT peptide array binding signal intensity |
| --- | --- |
| VAPPPLPNRQLPNLD | 8 |

Molecular target: SpBbc1
Assay: as above
Outline: as §1

| Binder | SPOT peptide array binding signal intensity |
| --- | --- |
| VAPPPLPNRQLPNLD | ≤ 0 |

Molecular target: SpBzz1-D1
Assay: as above
Outline: as §1

| Binder | SPOT peptide array binding signal intensity |
| --- | --- |
| VAPPPLPNRQLPNLD | 176 |
